“And” between values parts separate entries of the source, which are not always exact repeats. Identical values can stand only once. For some assays here: Entries with a potency or affinity are not part of this list. The source made the active and inactive calls.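 Rule for the calls, unless noted: active = dose-response curve with midpoint inside the tested range, moderate steepness, significant amplitude and little compound fluorescence or bead-attachment interference; inactive = the rest.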

We go through 24 compounds from PubChem BioAssay.

Assay [1] concerns the target Cell division control protein 42 homolog (Homo sapiens) (UniProt P60953). The assay can be described thus: inhibition of fluorescent GTP binding to constitutively active Cdc42 – biochemical, multiplex bead flow cytometry, Bodipy-FL-GTP, dose response (AID 1333;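 active = fitted half-maximal concentration within the tested dose range, moderate curve steepness, a statistically real signal drop, and little compound fluorescence or tag-binding interference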). (In general: A flow cytometer gives signals particle by particle.)
Assay [2] shares this target. Put plainly: inhibition of fluorescent GTP binding to wildtype Cdc42 – biochemical, multiplex bead flow cytometry, Bodipy-FL-GTP, dose response (AID 1334;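 active = fitted half-maximal concentration within the tested range, moderate curve steepness, significant signal drop, and little compound fluorescence or bead-linkage interference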). The settings on record: bead-based flow cytometry, Bodipy-FL-GTP binding to GST-Cdc42; at 100 µM (top of the series) unless noted.
Assay [3] concerns Ras-related protein Rab-7a (dog), GTP binding. Put plainly: blockers of fluorescent GTP binding to Rab7 – biochemical, wildtype, multiplex bead flow cytometry, dose response (AID 1336; call rule not given here).
Assay [4] addresses GTPase HRas (Homo sapiens) (UniProt P01112). Put plainly: Ras wt fluorescent GTP loading blockade – biochemical, wildtype, multiplex bead flow cytometry, dose response (AID 1335;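 active = fitted half-maximal concentration within 10 nM to 100 µM, steepness 0.5 to 2, significant signal drop, low assay interference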). Conditions: bead-based flow cytometry, Bodipy-GTP binding to GST-Ras; at 100 µM (top of the series) unless noted.
For assay [5] the target is unchanged. The assay can be described thus: blockade of GTP loading onto mutant Ras – biochemical, activated mutant, multiplex bead flow cytometry, dose response (AID 1341).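 Note: GST-tagged constitutively activated Ras mutant immobilized on beads and multiplexed with other GTPases.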
Assay [6] addresses Ras-related C3 botulinum toxin substrate 1 (Homo sapiens) (UniProt P63000). Put plainly: inhibition of wildtype Rac1 nucleotide loading – biochemical, multiplex bead flow cytometry, dose response (AID 1340;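 active = dose curve with midpoint inside tested range, moderate steepness, plateau gap beyond fit error, low compound glow and bead-link interference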). Conditions: GST-Rac1 beads, Bodipy-FL-GTP binding; at 100 µM (top of the series) unless noted.

Sequence of GTPase HRas (Homo sapiens) (P01112 whole entry, looked up): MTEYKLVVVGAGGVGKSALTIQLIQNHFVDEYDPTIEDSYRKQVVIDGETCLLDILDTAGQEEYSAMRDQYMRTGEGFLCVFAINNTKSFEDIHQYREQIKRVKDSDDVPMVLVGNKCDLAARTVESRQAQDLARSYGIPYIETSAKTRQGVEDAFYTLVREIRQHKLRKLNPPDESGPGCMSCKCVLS
Sequence of Cell division control protein 42 homolog (Homo sapiens) (P60953 whole entry, looked up): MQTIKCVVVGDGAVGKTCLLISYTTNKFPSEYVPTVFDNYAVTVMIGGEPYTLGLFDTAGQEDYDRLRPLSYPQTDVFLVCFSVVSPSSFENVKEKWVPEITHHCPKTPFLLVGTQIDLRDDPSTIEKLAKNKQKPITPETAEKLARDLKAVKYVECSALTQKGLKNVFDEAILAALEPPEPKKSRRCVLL

Consider `Cc1cc(NC(=O)CSc2nc(-c3ccccc3)c(C#N)c(=O)[nH]2)no1`, for which the compound was called inactive in assay [1] and in assay [3]. In assay [2], this compound showed a fluorescence, percent of control (lower = inhibition) of 45.4%.

As to `CC(C)Oc1ccc(/C=N/NC(=O)c2ccc(N(Cc3ccccc3)S(C)(=O)=O)cc2)cc1`, the compound was classed as inactive in assay [1], in assay [3] and in assay [5]. Moreover, the fluorescence, percent of control (lower = inhibition) in assay [2] turned out to be 43.8%. For the same compound, the GTP binding, percent of control in assay [4] is 57.5%.

Regarding `CCn1cc(C=C2C(=O)c3ccccc3C2=O)c2ccccc21`, the result in assay [1], in assay [3] and in assay [5] was inactive. The same compound came in with a fluorescence, percent of control (lower = inhibition) in assay [2] of 40.2%. Besides, in assay [6], the GTP binding signal, raw median fluorescence (lower = inhibition) (MCF (arbitrary fluorescence units)) was 161.

In the case of `O=C(Nc1nc(-c2ccc(S(=O)(=O)N3CCCC3)cc2)cs1)c1ccco1`, the compound was classed as inactive in assay [1], in assay [3] and in assay [5]. Also, the fluorescence, percent of control (lower = inhibition) in assay [2] was 49.8%. In assay [4], this compound showed a GTP binding, percent of control of 118%.

`S=C(Nc1ccc(Oc2ccccc2)cc1)NC1CCCCC1`: the result in assay [1], in assay [3] and in assay [5] was inactive. In addition, the GTP binding, percent of control in assay [4] came out at 62.2%. The same compound displayed a GTP binding signal, raw median fluorescence (lower = inhibition) (MCF (arbitrary fluorescence units)) in assay [6] of 205.

For `CCOC(=O)Cn1nnnc1C(C(C)C)N(Cc1cccs1)Cc1cc2cc(C)ccc2[nH]c1=O` (stereo not drawn), the compound was classed as inactive in assay [1], in assay [3] and in assay [5]. In addition, in assay [4], the GTP binding, percent of control was determined as 181%. Moreover, in assay [6], the GTP binding signal, raw median fluorescence (lower = inhibition) (MCF (arbitrary fluorescence units)) amounted to 181.

Take `NC(N)=NS(=O)(=O)c1ccc(NC(=S)NC(=O)c2ccc3c(c2)OCO3)cc1`: the outcome in assay [1], in assay [3] and in assay [5] was inactive. In addition, in assay [2], the fluorescence, percent of control (lower = inhibition) is 44.3%. For the same compound, the GTP binding, percent of control in assay [4] turned out to be 97.7%.

On to `Cc1cc(C(=O)Oc2ccccc2C(=O)O)c(C)o1`, for which the result in assay [1] and in assay [5] was inactive. For the same compound, in assay [2], the fluorescence, percent of control (lower = inhibition) was 61.1%.

Take `COc1ccc(Cl)cc1NCc1sc(C(=O)O)cc1C`: the compound was called inactive in assay [1], in assay [3] and in assay [5]. Further, in assay [2], the fluorescence, percent of control (lower = inhibition) came out at 62.5%. In assay [4], the GTP binding, percent of control was 84.3%.

Take `O=C(Nc1ccccc1)C1=C(c2ccccc2)S(=O)(=O)CCS1(=O)=O`: the fluorescence, percent of control (lower = inhibition) in assay [2] came out at 21.5%. This compound displayed a GTP binding, percent of control in assay [4] of 72.8%. The call in assay [3] and in assay [5] was inactive. Besides, the GTP binding signal, raw median fluorescence (lower = inhibition) (MCF (arbitrary fluorescence units)) in assay [6] came to 217.

Turning to `COc1ccc(C(=O)/C=C/Nc2ccc(S(=O)(=O)Nc3nc(C)cc(C)n3)cc2)cc1OC`, the call in assay [1], in assay [3] and in assay [5] was inactive. In assay [2], this compound registered a fluorescence, percent of control (lower = inhibition) of 39.1%. In assay [4], this compound returned a GTP binding, percent of control of 80%.

In assay [2], `Cc1ccc(NC(=O)C2=C(c3ccccc3)S(=O)(=O)CCS2(=O)=O)cc1` had a fluorescence, percent of control (lower = inhibition) of 22.2%. The compound further displayed a GTP binding, percent of control in assay [4] of 79.3%. Besides, the result in assay [3] and in assay [5] was inactive. In addition, the GTP binding signal, raw median fluorescence (lower = inhibition) (MCF (arbitrary fluorescence units)) in assay [6] is 222.

With `CCN1C(c2ccccc2)=C(c2ccccc2)S/C1=C/C=C1\SC(=S)N(C)C1=O`, the compound was called inactive in assay [1], in assay [3] and in assay [5]. In assay [2], the fluorescence, percent of control (lower = inhibition) is 41.8%. Besides, in assay [6], the GTP binding signal, raw median fluorescence (lower = inhibition) (MCF (arbitrary fluorescence units)) came to 167.

As to `O=C(NNC(=S)NCc1ccc(Cl)cc1)c1ccc(Br)o1`, the call in assay [1], in assay [3] and in assay [5] was inactive. Moreover, in assay [2], the fluorescence, percent of control (lower = inhibition) is 28.8%. The compound also yielded a GTP binding, percent of control in assay [4] of 74.4%.

Take `Cc1sc2nc3ccc(NCc4ccco4)nn3c(=O)c2c1C`: the compound was classed as inactive in assay [1], in assay [3] and in assay [5]. This compound also displayed a GTP binding, percent of control in assay [4] of 57.4%.

On to `NS(=O)(=O)c1ccc(N2N=C(c3ccccc3)CC2c2ccccc2)cc1` (stereo not drawn), for which the outcome in assay [1], in assay [3] and in assay [5] was inactive. In assay [4], the GTP binding, percent of control is 68% and 97.6%. Also, in assay [6], the GTP binding signal, raw median fluorescence (lower = inhibition) (MCF (arbitrary fluorescence units)) was 223 and 99.4.

`O=C(O)c1cc(Sc2ccc(Cl)cc2)nc2ccccc12` showed a fluorescence, percent of control (lower = inhibition) in assay [2] of 55.8%. In addition, in assay [4], the GTP binding, percent of control is 81.1%. Moreover, the call in assay [3] and in assay [5] was inactive. The same compound gave a GTP binding signal, raw median fluorescence (lower = inhibition) (MCF (arbitrary fluorescence units)) in assay [6] of 29.

In the case of `O=C(C#CC1CCCCC1)c1ccc([N+](=O)[O-])cc1`, the fluorescence, percent of control (lower = inhibition) in assay [2] amounted to 33%. In assay [4], the GTP binding, percent of control was 177%. In addition, the outcome in assay [3] and in assay [5] was inactive. The GTP binding signal, raw median fluorescence (lower = inhibition) (MCF (arbitrary fluorescence units)) in assay [6] amounted to 45.6.

Consider `O=C1/C(=C\c2cccnc2)Sc2ccccc21`, for which the outcome in assay [1], in assay [3] and in assay [5] was inactive. The compound further yielded a fluorescence, percent of control (lower = inhibition) in assay [2] of 29.1%. In assay [4], this compound yielded a GTP binding, percent of control of 62.4%.

Take `NC(=S)N=Nc1c(O)[nH]c2ccc(F)cc12`: the compound was called inactive in assay [1], in assay [3] and in assay [5]. The fluorescence, percent of control (lower = inhibition) in assay [2] was determined as 30.2%. Also, in assay [4], the GTP binding, percent of control stood at 64.9%.

In the case of `O=C(O)c1ccccc1NCc1ccccc1Cl`, the outcome in assay [1], in assay [3] and in assay [5] was inactive. In assay [2], this compound returned a fluorescence, percent of control (lower = inhibition) of 65.3%. The compound further had a GTP binding, percent of control in assay [4] of 88.6%.

On to `O=C(NCc1ccc2c(c1)OCO2)c1ccc(CSCc2cccc(Cl)c2)o1`, for which the fluorescence, percent of control (lower = inhibition) in assay [2] worked out at 31%. In assay [4], this compound gave a GTP binding, percent of control of 76.4%. For the same compound, the compound was called inactive in assay [3] and in assay [5]. Further, the GTP binding signal, raw median fluorescence (lower = inhibition) (MCF (arbitrary fluorescence units)) in assay [6] was 266.

Regarding `O=C(O)c1ccccc1Oc1ccccc1`, the compound was classed as inactive in assay [1] and in assay [5]. Besides, the fluorescence, percent of control (lower = inhibition) in assay [2] was 83.7%. This compound came in with a GTP binding, percent of control in assay [4] of 100%. In assay [6], this compound came in with a GTP binding signal, raw median fluorescence (lower = inhibition) (MCF (arbitrary fluorescence units)) of 65.

As for `Cc1cc(C(=O)O)sc1CNCc1ccccc1Cl`, the outcome in assay [1] was inactive. In assay [2], this compound returned a fluorescence, percent of control (lower = inhibition) of 60.4%. In assay [6], this compound returned a GTP binding signal, raw median fluorescence (lower = inhibition) (MCF (arbitrary fluorescence units)) of 33.9.
